Hits are enriched below; roughly 2.7% of the tested compounds scored in any of these assays.
ATXN viability: viability counter-screen for ATXN expression inhibitors; S2 cells (HEK-293 line with an ATXN2-luciferase reporter) viability, CellTiter-Fluor protease fluorescence, 24 h; Potency, µM (top dose mostly 56.7 µM), most hits filed as cytotoxic; actives 0.49% (n = 400,000); AID 651635; note: nearly all actives have a fitted effect of over 40% in size
ATXN2 expr inh: reduces ATXN2 reporter expression in HEK-293 cells | Potency, µM (top dose mostly 57 µM), actives largely listed as inhibitors | actives 0.72% (n = 360,000) | HEK-293 ATXN2-luciferase reporter, luminescence, 24 h; note: nearly all actives have a fitted effect of over 55% in size
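ATXN2-luciferase reporter cells (luciferase flanked by upstream and downstream ATXN2 gene portions) were treated 24 h at 37 °C with compounds at up to 57 uM. SteadyGlo luminescence gave expression; GF-AFC fluorescence gave viability.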
TGFb SMAD3 inh: TGF-b pathway inhibition | HepG2 CAGA-GFP TGF-b/SMAD3 reporter, GFP fluorescence, 18 h; TGF-beta stimulated, 500 pg/mL final | Potency, µM (titrated, usually from 46.1 µM), most hits filed as inhibitors | actives 1.2% (n = 410,000); note: nearly all actives have a fitted effect of over 65% in size
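HEPG2 CAGA-GFP cells (1000/well, DMEM with 1% FBS) were pre-incubated 2 h at 37 degrees C, given compound by pin tool, then stimulated with TGF-beta at 500 pg/mL final for 18 h before per-cell GFP fluorescence imaging.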
ALOX12 inh: ALOX12 (human) lipoxygenase inhibition; actives 1.1% (n = 580,000); purified 12hLO, xylenol orange hydroperoxide absorbance; Potency, µM (titrated, usually from 108 µM), actives largely listed as inhibitors
Target sequence (P18054 whole entry, looked up): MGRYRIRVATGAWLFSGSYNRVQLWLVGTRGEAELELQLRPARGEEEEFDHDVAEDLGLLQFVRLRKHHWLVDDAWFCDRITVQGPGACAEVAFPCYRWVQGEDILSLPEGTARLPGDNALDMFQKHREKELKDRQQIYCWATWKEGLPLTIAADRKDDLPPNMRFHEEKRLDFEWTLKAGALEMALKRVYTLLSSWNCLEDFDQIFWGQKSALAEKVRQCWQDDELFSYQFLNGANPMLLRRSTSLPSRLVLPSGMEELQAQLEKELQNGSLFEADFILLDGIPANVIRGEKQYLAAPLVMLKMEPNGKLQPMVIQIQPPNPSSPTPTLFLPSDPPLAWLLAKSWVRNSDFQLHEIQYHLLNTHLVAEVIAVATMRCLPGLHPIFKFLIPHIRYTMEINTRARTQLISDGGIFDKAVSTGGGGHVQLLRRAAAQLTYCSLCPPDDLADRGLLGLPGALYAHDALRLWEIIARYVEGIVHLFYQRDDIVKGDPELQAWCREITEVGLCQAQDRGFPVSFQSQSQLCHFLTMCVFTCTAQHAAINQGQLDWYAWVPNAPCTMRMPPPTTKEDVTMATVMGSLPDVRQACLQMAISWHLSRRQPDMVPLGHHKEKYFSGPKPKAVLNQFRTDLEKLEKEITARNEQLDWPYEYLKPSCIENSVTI
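Purified human 12hLO at 150 nM in 25 mM Hepes, 0.01% Triton X-100, pH 7.0, preincubated 15 min at room temperature with compound. Reaction started with 40 uM arachidonic acid, 30 min at room temperature. Hydroperoxide measured by Fe-xylenol orange, 573/405 nm absorbance ratio.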
HepG2 tox: kills HepG2 cells in TGF-b inhibitor counter-screen. HepG2 CAGA-GFP viability, ATP luminescence, 18 h. Potency, µM (doses to about 46.1 µM), actives largely listed as cytotoxic. actives 0.76% (n = 410,000)
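HepG2 CAGA-GFP cells (1000/well, DMEM with 1% FBS) received compound, then TGF-beta at 500 pg/mL final, and were incubated 18 hours at 37 degrees C. Viability was read by CellTiter-Glo luminescence. Media-only wells were set as complete cell-killing and DMSO as no toxicity.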
Hits are given with their value; 0 = inactive; ? = inconclusive; - = no result given; ! = repeats disagree. Calls come from the whole dose curve; as a rule, active = well fitted curve in the direction sought with a large enough effect; inconclusive = small, poorly fitted or top-dose-only effect, or another doubt; inactive = no such curve, though single readings can be large; an effect the other way counts as inactive or inconclusive.

SMILES	ATXN viability	ATXN2 expr inh	TGFb SMAD3 inh	ALOX12 inh	HepG2 tox
Clc1ccc(-c2nc(-c3ccc(Br)o3)no2)c(Cl)c1	-	-	-	0	-
COc1ccc2c(c1)CCc1c(C(=O)NCc3ccc(Cl)cc3)noc1-2	0	0	0	0	0
CS(=O)(=O)c1ccc(OCC2(CNS(=O)(=O)c3ccc(Cl)cc3)C[C@@H](O)[C@@H](O)C2)cc1 (some centres not stated)	-	-	-	79.4µM	-
Cc1ccc2c(c1)c(=O)c1ccccc1n2CCCC(=O)Nc1ccc(C)c(C)c1	0	?	?	0	0
CCN1C(=O)[C@@H]2Cc3c([nH]c4ccccc34)C(c3cc(OC)c(OC)c(OC)c3)N2C1=S (some centres not stated)	0	-	0	0	0
O=C(CS(=O)(=O)c1nc(-c2ccc(Cl)cc2)cn1-c1ccccc1)Nc1cccc(Cl)c1	?	0	10µM	0	0
Cc1ccc(-c2nn3c(CCCC(=O)O)nc4ccccc4c3nc2=O)cc1C	-	-	-	0	-
CS(=O)(=O)c1ccc(S(=O)CC(=O)Oc2ccc(Cl)cc2)c([N+](=O)[O-])c1 (configuration not stated)	?	?	?	-	18µM
Cc1ccccc1Nc1sc(C(=O)c2ccccc2)c(N)c1C(=O)NCc1ccc(Cl)cc1	?	?	?	0	0
O=C(CNC(=O)NCCc1ccccc1)NCC(F)(F)F	-	-	-	0	-
CCCCCCCCCCCCCc1ccccc1	-	-	-	0	-
COc1ccc(/C=C\C(=O)NCC(=O)N/N=C/c2ccc(O)cc2O)cc1	?	-	0	0	0
O=C(Nc1ccc(Cl)c(C(F)(F)F)c1)c1ccc(I)cc1	-	-	-	0	-
CC[C@H]1CN2CCc3cc(OC)c(OC)cc3[C@H]2C[C@@H]1C[C@@H]1NCCc2cc(OC)c(OC)cc21	-	0.273µM	-	0	-
CCOC(=O)/C(=C/c1ccc(OC(F)F)cc1)C1=Nn2c(nnc2-c2ccc(Cl)cc2)SC1	7.9µM	10µM	?	0	3.2µM
COc1cc(/C=C/c2cc(C(=O)O)c3ccccc3n2)ccc1OCCC(C)C	-	-	-	0	-
CCOc1ccccc1CNC(=O)Cn1nc(C)c2c(C)n(-c3ccc(C)cc3)nc2c1=O	?	-	5.01µM	-	0
O=C(COc1ncnc2ccccc12)Nc1ccc(F)cc1	-	-	-	0	-
O=C1S/C(=C/c2ccc(N3CCOCC3)o2)C(=O)N1Cc1c(F)cccc1Cl	0	0	0	28µM	0
COc1cccc(-c2sc3ccc(OC)cc3c2C#CC(C)(C)O)c1	0	0	16µM	0	0
COc1ccc(S(=O)(=O)N(CCc2ccccc2)CC(=O)N/N=C/c2ccc3c(c2)OCO3)cc1	0	0	0	0	0
CCn1c(=O)c2sccc2n(CC(=O)N(C)c2ccccc2)c1=O	-	-	-	0	-
Cc1ccc(-n2c(Cl)c(Cl)nc(Cl)c2=O)cc1	-	5.3µM	5µM	-	7.1µM
CCOc1ccc(OCc2cccc(C(=O)N/N=C/c3cccnc3)c2)cc1	0	2.1µM	0	0	0
CCOCCCNC(=O)c1[nH]c2cc(OC)ccc2c1Sc1ccccc1	0	0	0	0	0
SMILES	ATXN viability	ATXN2 expr inh	TGFb SMAD3 inh	ALOX12 inh	HepG2 tox
Cc1noc(C)c1-c1cc2c(cc(C)n2CCN(C)C)c(-c2ccccc2O)n1	-	-	-	79µM	-
N#Cc1cccc2c1-c1ccccc1/C2=N/NC(N)=S	?	0	5µM	-	7.1µM
COC(=O)C(Cc1ccccc1)NC(=S)NC(=O)c1ccccc1 (configuration not stated)	0	0	0	?	0
COc1cccc(N2CCN(CC(=O)N3CCN(S(=O)(=O)c4ccc(Cl)cc4)CC3)CC2)c1	0	0	0	0	0
Nc1nc2ccccc2n1S(=O)(=O)c1ccc([N+](=O)[O-])cc1	0	0	13µM	0	0
O=c1[nH]ncc(N/N=C/c2ccccc2)c1Cl	0	0	0	0	0
O=C(COC(=O)c1cc([N+](=O)[O-])ccc1Cl)NCCc1ccccc1	0	0	0	0	0
O=C(Cn1c2c(c(=O)n1Cc1ccccc1)CCN(Cc1ccccc1)C2)N1CCC(c2ccccc2)CC1	-	-	-	0	-
COc1ccc(-c2noc(Nc3cc(OC)cc(OC)c3)n2)cc1	-	-	-	18µM	-
Cc1cc(Cl)ccc1NC(=O)C1CC2CCC1C2 (configuration not stated)	-	-	-	0	-
O=c1[nH]c2ccc(NCc3ccc(-c4ccc(Br)cc4)o3)cc2[nH]1	0	0	0	10µM	0
C[C@@H](c1ccccc1)N1C[C@H](COCc2ccccc2)Oc2cc(N3CC[C@H](N(C)C)C3)ccc2S1(=O)=O	16µM	?	-	0	-
Cc1ccc(O)c(C(=O)N(C)Cc2c(F)cccc2Cl)c1	-	-	-	40µM	-
Cc1cc(O)c(C)c(C)c1O	0	0	-	?	-
CC(C(=O)NNS(=O)(=O)c1cccc(C(F)(F)F)c1)n1nnc(N2CCOCC2)n1 (configuration not stated)	0	0	0	3.55µM	0
CN1CCN(C2=C(Cl)C(=O)c3ccccc3C2=O)CC1	-	24µM	?	?	10µM
CC(C)CNC(=S)NC(=O)c1ccc(F)cc1	0	0	0	35.5µM	0
CN1CCN(c2cc3c(c4c2[nH]c2ccccc24)C(=O)CC(C)(C)C3)CC1	?	?	?	39.8µM	11.2µM
Cc1cccc(C)c1OCC(=O)N[C@@H](Cc1ccccc1)[C@@H](O)C[C@H](Cc1ccccc1)NC(=O)[C@H](C(C)C)N1CCCNC1=O	31.6µM	?	12.6µM	0	0
Cc1ccc(CNC(=O)c2c(Nc3ccccc3C)sc(C(=O)c3ccc(F)cc3)c2N)cc1	?	?	18µM	?	16µM
CCN1/C(=C/c2ccc3cc(C)cc(C)c3[n+]2CC)Sc2cc(C)ccc21	?	?	0	40µM	0
Cc1cc(C)c2c(=O)n(CC(=O)NCCCN3CCOCC3)sc2n1	0	0	0	-	0
CC1Cc2cc(C(=O)c3cc4cc(Cl)ccc4o3)ccc2N1S(C)(=O)=O (configuration not stated)	-	-	-	0	-
NC1=NC[C@H](Cc2ccc(O)cc2)N1CCc1cccc(F)c1	0	0	?	0	0
CC(C)C[C@H]1CNC(=S)N1CC1CCCN1C[C@H](CC(C)C)N1C[C@H](Cc2ccc(O)cc2)N(CC2CCCCCC2)C1=S (some centres not stated)	?	?	?	?	0
CCn1nccc1C(=O)N1CCC2(CC1)NC(=O)N(c1cccc(F)c1)N2	-	-	-	3.98µM	-
Cn1ccc2c(N3c4ccccc4CCc4ccccc43)cc3c(c21)C1CCC3O1 (configuration not stated)	0	0	?	?	7.1µM
CSC1=C(C#N)C(c2ccccc2Cl)C2=C(N1)c1ccccc1C2=O (configuration not stated)	?	0	0	0	0
CN(C(=S)NC(=O)C1CCCC1)c1ccccc1	?	-	?	20µM	0

Screening results from PubChem.
